Some test systems named below: DU-145 prostate; K-562 leukemia; MALME-3M melanoma; MDA-MB-231 breast; RXF 393 renal; SF-268 CNS; SF-295 CNS; SF-539 CNS; UACC-257 melanoma; M14 melanoma; HCT-15 colon; HT29 colon; SNB-75 CNS; SNB-19 CNS; U251 CNS; PC-3 prostate; SK-MEL-5 melanoma; UACC-62 melanoma; LOX IMVI melanoma; SK-MEL-28 melanoma.
Experiment in all cases: NCI-60 one-dose screen, 48 h (100 = growth as untreated, 0 = no growth, -100 = all killed)
Holding throughout (details): 10 µM unless noted

Compounds without any hit were thinned out: in the full panel of roughly 83,000, 20% have a hit.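 Method: cells in 96-well plates; compound added at one concentration; 48 h incubation; percent growth measured; values under 10 scored active.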 Unmarked numbers belong to inactive results. Active and inactive are the calls of the source.

Among the data in PubChem BioAssay (NCI) are growth values, retold here.

On to `COc1cc2nccc(Oc3ccc(NC(=O)C4(C(=O)Nc5ccc(F)cc5)CC4)cc3)c2cc1OC(=O)c1ccc(N)cc1`, for which the growth in the assay on DU-145 prostate is 45.3%; in the assay with K-562 leukemia, -20.9% (active); in the assay on MALME-3M melanoma it was 26%; with MDA-MB-231 breast, -1.25% (active); in the assay on RXF 393 renal it was -10.4% (active); in the assay on SF-268 CNS, 29.4%. In addition, the growth was -74.6% (active) with SF-295 CNS; -1.2% (active) with SF-539 CNS; 33.5% in the assay on UACC-257 melanoma; 10.8% in the assay with M14 melanoma; 25.9% in the assay on HCT-15 colon; 1.03% (active) in the assay on HT29 colon. Moreover, the growth with SNB-75 CNS was -34.6% (active); with SNB-19 CNS, 37.6%; with U251 CNS, 7.81% (active); in the assay with PC-3 prostate it was 25.4%; with SK-MEL-5 melanoma, 34%; in the assay on UACC-62 melanoma, 40.1%. In addition, the growth in the assay with LOX IMVI melanoma was -51.4% (active).

`Cc1ccccc1N1C(c2ccccc2)=NNC12C=CC(=O)c1c(O)cccc12` (stereo not drawn): the growth in the assay on DU-145 prostate was 94.9%; in the assay with K-562 leukemia it was 63.3%; with MALME-3M melanoma, 75.1%; in the assay on MDA-MB-231 breast, 73.5%; in the assay with RXF 393 renal, 115%; with SF-268 CNS, 76.7%. The growth is 54.5% in the assay with SF-295 CNS; 76.2% in the assay with SF-539 CNS; 45.3% with UACC-257 melanoma; 75.5% in the assay on M14 melanoma; 29.5% in the assay on HCT-15 colon; 91.7% in the assay with HT29 colon. The growth in the assay with SNB-75 CNS was 81.7%; with SNB-19 CNS, 60.8%; in the assay on U251 CNS it was 34.9%; in the assay on PC-3 prostate it was 46.7%; in the assay with SK-MEL-5 melanoma it was -26.3% (active); in the assay with UACC-62 melanoma, 12%. Besides, the growth in the assay with LOX IMVI melanoma was 7.11% (active); with SK-MEL-28 melanoma, 102%.

With `COC1=CC(c2ccc[nH]2)=N/C1=C\c1[nH]c(C)c(C(=O)CCCCCCCCC(=O)O[C@H]2CC[C@H]3C4CCc5cc(O)ccc5C4CC[C@]23C)c1C` (stereo partly drawn), the growth in the assay with DU-145 prostate was 32.2%; in the assay with K-562 leukemia it was 13.1%; with MALME-3M melanoma, 40.5%; in the assay with MDA-MB-231 breast, 3.86% (active); with RXF 393 renal, 52.5%; in the assay on SF-268 CNS it was 38.7%. Further, the growth is 28.8% with SF-295 CNS; 32.5% in the assay on SF-539 CNS; 49.2% in the assay with UACC-257 melanoma; -35.7% (active) in the assay on M14 melanoma; 41% with HCT-15 colon; 14.3% with HT29 colon. Besides, the growth is 19.6% in the assay on SNB-75 CNS; 56.2% with SNB-19 CNS; 20.9% in the assay with U251 CNS; 23% in the assay with PC-3 prostate; -83% (active) in the assay with SK-MEL-5 melanoma; -48.3% (active) with UACC-62 melanoma. For the same compound, the results for the growth in the assay with LOX IMVI melanoma and in the assay with SK-MEL-28 melanoma were -44.2% (active) and 34.5%, respectively.

As for `CCOC(=O)C1=C(C)NC(SCc2nnc(-c3ccc(Cl)cc3)o2)=NC1c1ccc(Cl)cc1` (stereo not drawn), the growth in the assay with DU-145 prostate was 87.2%; with K-562 leukemia, 55.8%; with MALME-3M melanoma it was 81.7%; in the assay with MDA-MB-231 breast it was 62.7%; with RXF 393 renal it was 67.7%; in the assay on SF-268 CNS it was 86%. For the same compound, the growth in the assay with SF-295 CNS was 74.1%; in the assay on SF-539 CNS it was 87.7%; with UACC-257 melanoma it was 86.9%; with M14 melanoma it was 69.3%; in the assay on HCT-15 colon, 67.6%; in the assay on HT29 colon it was 75.2%. Also, the growth with SNB-75 CNS is 73.7%; in the assay on SNB-19 CNS it was 73%; with U251 CNS, 73.9%; with PC-3 prostate, 48.8%; in the assay with SK-MEL-5 melanoma, 40.9%; with UACC-62 melanoma it was 49.9%. The figures for the growth in the assay with LOX IMVI melanoma and in the assay on SK-MEL-28 melanoma were 76.9% and 79.8%, respectively.

As for `CN1CCN(Cc2ccc(NC(=O)c3cncc(C#Cc4cnc5cccnn45)c3)cc2C(F)(F)F)CC1`, the growth in the assay on DU-145 prostate was 3.43% (active); in the assay with K-562 leukemia, 2.91% (active); with MALME-3M melanoma, -46.5% (active); in the assay with MDA-MB-231 breast, -14.4% (active); in the assay on RXF 393 renal, -56.3% (active); with SF-268 CNS it was -27.9% (active). For the same compound, the growth in the assay with SF-295 CNS is 28.6%; in the assay on SF-539 CNS it was -47.9% (active); with UACC-257 melanoma, 3.46% (active); in the assay with M14 melanoma it was -33.5% (active); with HCT-15 colon, 5.63% (active); in the assay with HT29 colon, 1.67% (active). Further, the growth in the assay with SNB-75 CNS was -68.8% (active); in the assay with SNB-19 CNS, 9.4% (active); in the assay with U251 CNS, 5.83% (active); in the assay with PC-3 prostate, 5.62% (active); with SK-MEL-5 melanoma it was 1.22% (active); with UACC-62 melanoma, 10%. Further, the growth with LOX IMVI melanoma is -16.2% (active).

Regarding `O=C(C(=O)c1cccnc1)c1cccnc1`, the growth in the assay with DU-145 prostate is 121%; in the assay on K-562 leukemia, 110%; with MALME-3M melanoma, 118%; with MDA-MB-231 breast, 99.7%; in the assay with RXF 393 renal, 136%; in the assay with SF-268 CNS, 95.8%. The growth with SF-295 CNS is 116%; in the assay on SF-539 CNS, 99.3%; in the assay with UACC-257 melanoma, 95%; in the assay on M14 melanoma, 96.3%; in the assay with HCT-15 colon, 120%; in the assay with HT29 colon it was 108%. For the same compound, the growth in the assay on SNB-75 CNS was 107%; with SNB-19 CNS, 110%; in the assay on U251 CNS it was 112%; in the assay with PC-3 prostate it was 107%; in the assay with SK-MEL-5 melanoma, 105%; with UACC-62 melanoma, 102%. Moreover, the values for the growth with LOX IMVI melanoma and in the assay with SK-MEL-28 melanoma were 100% and 135%, respectively.

Consider `COc1ccc(C2CC(c3cccc(Nc4ccnc5cc(Cl)ccc45)c3)=NN2c2ccc(Cl)cc2)cc1` (stereo not drawn), for which the growth was 79.2% in the assay on DU-145 prostate; 12.8% with K-562 leukemia; 74.6% with MALME-3M melanoma; 75.5% in the assay on MDA-MB-231 breast; 105% with RXF 393 renal; 55.1% with SF-268 CNS. Further, the growth in the assay on SF-295 CNS was 30.7%; with SF-539 CNS, -31.5% (active); with UACC-257 melanoma it was 70.7%; with M14 melanoma it was 28.3%; with HCT-15 colon it was 42.5%; with HT29 colon it was 64.2%. Besides, the growth with SNB-75 CNS was 79.7%; in the assay on SNB-19 CNS, 94.8%; in the assay with U251 CNS, 65%; with PC-3 prostate, 60.7%; in the assay on SK-MEL-5 melanoma, 53.4%; in the assay on UACC-62 melanoma, 9.78% (active). The growth in the assay with LOX IMVI melanoma was 47.4%; with SK-MEL-28 melanoma it was 65.8%.
